# In the library only some 3.5% were active in any assay of this set; here they are far more common.
# NS1 inh – qHTS Assay for Inhibitors of Influenza NS1 Protein Function; Potency, µM (series often up to 46.1 µM); 270,000 tested, 0.4% active; calls by dose curve; note: actives are rising curves; nearly all actives have a fitted effect of over 50% in size
#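 Read-out: OD600 growth recovery of NS1-expressing budding yeast. Cells grown overnight at 30C in -URA glucose medium, washed, resuspended and diluted 1:100 in 2% galactose assay medium, pH 6.0. Same strain lacking NS1 served as positive control.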
# Tb PYK inh – qHTS of Trypanosoma Brucei Inhibitors. TbPYK enzyme, Kinase-Glo Plus ATP luminescence, 45 min. pyruvate kinase (Trypanosoma brucei), Q57TT1. 410,000 tested, 0.12% active. AID 624173, 2012. Potency, µM (series often up to 76.8 µM), most hits filed as inhibitors; note: nearly all actives have a fitted effect of over 50% in size
#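 ADP (130 uM final) triggers the TbPYK reaction after compound addition; incubation is 45 min at room temperature. Kinase-Glo Plus is then added and luminescence imaged. Normalized data are fitted to concentration-effect curves.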
# FBPA Giardia inh – qHTS Assay for Inhibitors of Fructose-1,6-bisphosphate Aldolase from Giardia Lamblia; purified Giardia FBPA; Potency, µM (doses to about 59.6 µM), most hits filed as inhibitors; 290,000 tested, 0.71% active; note: nearly all actives have a fitted effect of over 55% in size
#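 40 nM FBPA preincubated 10 min at RT with compound (up to 57.5 uM final), then substrate plus GAPDH/TPI/NAD/arsenate coupling and diaphorase/resazurin added. Fluorescence read after 20 min at RT, 525/598 nm.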
# LmPK inh – qHTS Assay for Inhibitors of Leishmania Mexicana Pyruvate Kinase (LmPK); Q27686; 290,000 tested, 0.37% active; Potency, µM (series often up to 57.5 µM), usual class: inhibitors; purified LmPK, Kinase-Glo ATP luminescence, 1 h
# Target sequence (Q27686 whole entry, looked up): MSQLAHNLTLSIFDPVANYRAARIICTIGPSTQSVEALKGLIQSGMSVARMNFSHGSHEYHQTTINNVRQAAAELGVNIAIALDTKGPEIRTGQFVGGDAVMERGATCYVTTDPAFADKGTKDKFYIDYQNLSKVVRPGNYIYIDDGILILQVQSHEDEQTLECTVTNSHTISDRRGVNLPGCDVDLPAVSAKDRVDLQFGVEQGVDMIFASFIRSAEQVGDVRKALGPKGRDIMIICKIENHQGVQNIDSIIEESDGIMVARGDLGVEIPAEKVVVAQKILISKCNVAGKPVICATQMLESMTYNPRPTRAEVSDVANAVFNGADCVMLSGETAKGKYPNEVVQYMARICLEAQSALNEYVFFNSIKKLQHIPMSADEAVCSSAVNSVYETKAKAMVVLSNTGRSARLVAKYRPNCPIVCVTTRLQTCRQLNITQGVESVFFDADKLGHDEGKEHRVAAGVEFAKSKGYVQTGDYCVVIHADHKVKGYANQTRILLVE
#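 Purified LmPK (0.1 nM) with 0.5 mM PEP and 0.1 mM ADP in imidazole buffer pH 7.2 with MgCl2/KCl, 1 h at room temperature. ATP formed was read by luciferase luminescence and normalized to no-enzyme and uninhibited controls.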
# Sm TGR inh – qHTS Assay for the Inhibitors of Schistosoma Mansoni Peroxiredoxins; Schistosoma mansoni thioredoxin glutathione reductase (TGR), Q962Y6; purified TGR, DTNB reduction, TNB absorbance 405 nm; Potency, µM (series often up to 114 µM), most hits filed as inhibitors; 360,000 tested, 3% active; AID 485364, 2010; note: nearly all actives have a fitted effect of over 60% in size
#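 First, TGR (20 nM dispensed) and NADPH were mixed with compound. Second, a 15 min room-temperature incubation followed. Third, further NADPH and then DTNB were added to start the reaction. Finally, TNB absorbance was monitored kinetically.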
# RE007 growth inh – qHTS Assay for Inhibitors of the HIV-1 protein Vpr. S. pombe RE007 Vpr strain, BacTiter-Glo ATP luminescence, 24 h. Potency, µM (series often up to 92.2 µM), hits mostly inhibitors. 360,000 tested, 0.21% active. AID 651644, 2012; active = well fitted falling curve with a large enough effect; inconclusive = small, poorly fitted or top-dose-only effect; inactive = no such curve, though single readings can be large or run the other way; note: nearly all actives have a fitted effect of over 50% in size
#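 Fission yeast RE007 carrying one integrated HIV-1 vpr copy, seeded at OD 0.01 in PMG+AL medium with 23 nL pinned compound. Grown 24 h at 30 degrees; viability read by BacTiter-Glo luminescence after 5 min.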
# Numbers stand for hits; . = inactive; ? = inconclusive; / = not tested or not shown; [ ] = dose if it differs, or a comment. Unless noted, calls come from the whole dose curve; as a rule, active = well fitted curve in the direction sought with a large enough effect; inconclusive = small, poorly fitted or top-dose-only effect, or another doubt; inactive = no such curve, though single readings can be large; an effect the other way counts as inactive or inconclusive.
SMILES,NS1 inh,Tb PYK inh,FBPA Giardia inh,LmPK inh,Sm TGR inh,RE007 growth inh
COc1cccc(NC(=O)C2C3C=CC(O3)C2C(=O)O)c1 (stereo not drawn),.,.,.,.,35µM,.
Cc1ccc(N(Cc2ccco2)C(=O)c2cccc(S(=O)(=O)N(C)C)c2)cc1,.,.,.,.,.,.
O=C(CCC(=O)c1ccc(F)cc1)OCc1nnc(-c2ccc([N+](=O)[O-])cc2)o1,/,.,/,/,20µM,.
CS(=O)(=O)OCCCNCCCOS(C)(=O)=O,/,.,/,/,/,/
Cc1ccc(C(=O)NCc2ccco2)cc1,.,.,.,.,.,.
CN1CCc2c(sc(NC(=O)c3ccco3)c2C(N)=O)C1,.,.,.,.,.,.
COC(=O)C1=C(C)N(Cc2ccco2)C(=O)N[C@@H]1c1ccccc1,.,.,.,.,35.5µM,.
CC(C)Oc1ccc(CCc2n[nH]c(=S)n2-c2ccccc2)cc1,/,?,.,14µM,.,.
[Cl][Pd][Cl].[S-]C1=C2N=CN[C-]2[NH+]=C[N-]1.[S-]c1ncnc2[nH]cnc12,.,/,/,/,/,/
CC(C)c1ccc(NC(=O)N2c3ccccc3Sc3ccccc32)cc1,/,.,/,/,.,/
COC(=O)CCC(NC(=O)c1cc(-c2ccc3c(c2)OCCO3)oc1C)C(=O)OC (stereo not drawn),.,.,.,.,?,.
COc1ccc(/C=C2\N=C(C)OC2=O)cc1[N+](=O)[O-],.,.,.,.,10µM,.
O=C(c1ccco1)N1CCN(C(=O)c2cc3c(s2)-c2ccccc2OC3)CC1,.,.,.,.,25µM,.
Cc1ccc(-n2cnc3cc(NCc4cccs4)ccc32)cc1,.,.,.,.,.,22.4µM
O=C(O)C1C2C=CC(C2)C1C(=O)Nc1ccc2c(c1)OCCO2 (stereo not drawn),.,.,.,.,.,.
Cc1oc(-c2ccc3c(c2)OCCO3)cc1C(=O)NC(Cc1ccccc1)C(=O)O (stereo not drawn),.,.,.,.,35µM,.
O=C(c1ccco1)N1CCN(c2ncnc3c2[nH]c2ccc(Cl)cc23)CC1,2.2µM,/,.,.,50µM,/
Cc1csc(=O)n1CC(=O)OCc1nnc(-c2ccc([N+](=O)[O-])cc2)o1,/,.,/,/,.,.
Cc1cc(-c2ccccc2)nc2cc(C(=O)NCc3ccco3)nn12,.,.,.,.,32µM,.
Cc1ccc(-c2nn(-c3cccc(F)c3)cc2CN(Cc2nccn2C)C(C)C)o1,.,.,.,.,20µM,.
CC1=CC(c2ccc(Cl)cc2)n2nc(NC(=O)c3ccccc3)nc2N1 (stereo not drawn),.,.,.,.,44.7µM,.
COc1cc(CNC(=O)c2sc3ncccc3c2-n2cccc2)cc(OC)c1OC,/,.,/,/,.,/
CN1CC(C(=O)O)Cc2c1ccc1ccccc21 (stereo not drawn),.,.,9.98µM,.,20µM,.
COc1ccc(CC(=O)NCc2n[nH]c(=S)n2-c2ccccc2)cc1,/,?,.,.,.,.
Cc1ccc(S(=O)(=O)CCC(=O)Nc2sccc2C#N)cc1,/,.,/,/,45µM,.
SMILES,NS1 inh,Tb PYK inh,FBPA Giardia inh,LmPK inh,Sm TGR inh,RE007 growth inh
COc1ccc(C(=O)Nc2nc3c(s2)Cc2c(Br)ccc(OC)c2-3)cc1OC,/,.,/,/,.,/
O=C(CC1(O)C(=O)Nc2ccccc21)c1ccccc1 (stereo not drawn),.,.,.,.,.,.
Cc1ccc(S(=O)(=O)CCC(=O)Nc2cc(Cl)ccc2-n2cncn2)cc1,/,.,/,/,18µM,.
O=C(NC1CCCCC1)c1ccc2c(c1)N(Cc1ccccc1Cl)C(=O)c1ccccc1S2,/,.,/,/,.,/
COc1ccc(C)cc1NC(=O)C(=O)NCC(c1cccnc1)N1CCc2ccccc21 (stereo not drawn),/,.,/,/,.,/
COc1ccc2c(c1)CC1(CN2C)C(=O)NC(=O)N(c2ccc(F)cc2)C1=O (stereo not drawn),.,.,?,.,?,.
Cc1ccc(NC(=O)CSc2nnc(-c3nnn(-c4ccc(F)cc4)c3C)o2)cc1Br,/,.,/,/,.,/
COc1ccc(C(=O)NNC(=S)NC(=O)/C=C/c2cccs2)cc1,.,.,.,25µM,.,.
COc1ccc(S(=O)(=O)NCCSCc2ccco2)cc1OC,.,.,.,.,11.2µM,.
O=C(c1cc2c(s1)-c1ccccc1OC2)N1CCN(c2ccc(F)cc2)CC1,/,.,/,/,.,/
N#CCc1c(C#N)c(N)nc(Nc2ccccc2)c1C#N,.,.,.,.,20µM,.
CC1CN(c2sc(S(C)(=O)=O)nc2S(=O)(=O)c2ccc(Cl)cc2)CC(C)O1 (stereo not drawn),.,.,/,.,14µM,.
O=C(c1ccco1)N1CCN(c2c(-c3ccccc3)c3cc(Cl)ccc3[nH]c2=O)CC1,/,.,.,.,.,.
COc1ccc(-c2nnc(SCc3ncc(-c4ccccc4)o3)o2)cc1,.,.,.,.,40µM,.
O=C(/C=C/c1cccs1)NC(=S)NNC(=O)c1ccccc1O,/,.,.,.,.,.
CC(=O)Nc1ccc(-c2ccc3nnc(C)n3n2)cc1,/,.,.,.,.,.
CCOc1cccc(N2C(=O)CC(NNC(=O)c3ccc(Br)o3)C2=O)c1 (stereo not drawn),.,.,.,.,25µM,.
O=C(CCCc1ccccc1)N1CCN(C2CCCCC2)CC1,.,.,.,.,.,.
COc1ccc(S(=O)(=O)N2CCN(c3ccccc3F)CC2)cc1-c1noc(C)n1,/,.,/,/,.,/
COc1ccc(-n2c(COc3ccccc3)n[nH]c2=S)cc1,.,11µM,?,.,.,.
Cc1noc(C)c1C(=O)NCc1ccco1,.,.,.,.,.,.
COc1ccc2nc(NC(=O)c3nc(SCc4ccc(F)cc4)ncc3Cl)sc2c1,/,.,/,/,.,/
Clc1nccnc1N/N=C/c1ccc(Br)cc1,.,?,?,18µM,.,.
COc1ccc(-c2cc3nc4n(c(=O)c3s2)CCC4)cc1,.,.,.,7.08µM,.,.
C/C(=N/O)c1cccc(N2Cc3ccccc3C2)c1,.,.,.,.,22µM,.
CN(C(=O)CSc1nc2ccccc2n1CC(=O)N(C)C1CCCCC1)c1ccccc1,/,.,/,/,.,/
COc1ccc(C(=O)CSc2nnc(-c3ccccc3)o2)cc1,?,.,.,.,.,.

# Screening results (PubChem)
